# Source: PubChem BioAssay AID1694 (National Center for Advancing Translational Sciences (NCATS), 2009)
# Results filed as inconclusive are left out. Entries that show only a call come without a potency. Active and inactive are the calls of the source. Calls come from the whole dose curve; as a rule, active = well fitted curve in the direction sought with a large enough effect; inconclusive = small, poorly fitted or top-dose-only effect, or another doubt; inactive = no such curve, though single readings can be large or run the other way.
# Experiment: Confirmation Concentration-Response Assay for Inhibitors of Tau Fibril Formation, Total Fluorescence Counterscreen for Fluorescence Polarization
# Conditions: Alexa594-tau K18 total fluorescence counterscreen, interference, tau K18 with P301L mutation; series mostly up to 100 µM
# Source text: NIH Molecular Libraries Probe Production Network [MLPCN] NIH Chemical Genomics Center [NCGC] MLPCN Grant: X01 MH083262-01 Assay Provider: Carlo Ballatore, University of Pennsylvania NCGC Assay Overview: The microtubule-associated protein tau is an abundant protein in the axons of neurons that stabilizes microtubules. With its ability to modulate microtubule dynamics, tau contributes directly or indirectly, to key structural and regulatory cellular functions. Particularly important is the influence tau exerts on axonal transport, which allows signaling molecules, trophic factors and other essential cellular constituents to travel along the axons. Under pathological conditions, tau becomes sequestered into insoluble aggregates called neurofibrillary tangles. This phenomenon is believed to have pathological consequences by promoting axonal transport deficits that ultimately lead to synaptic dysfunction and neuronal loss. To identify inhibitors of tau aggregation, a heparin-induced tau fibril formation assay was used that employed a recombinantly expressed fragment of tau, K18 (Q242-E372), bearing a P301L mutation (Gustke et al. 1994; Hong et al. 1998). […] Total fluorescence (555 nm excitation and 632 nm emission) was measured to identify fluorescent or absorbent compounds at this wavelength. Such compounds may be artifacts that interfere with the Alexa 594 Tau fluorescence polarization assay. Gustke, N., B. Trinczek, et al. (1994). "Domains of tau protein and interactions with microtubules." Biochemistry 33(32): 9511-22. Hong, M., V. Zhukareva, et al. (1998). "Mutation-specific functional impairments in distinct tau isoforms of hereditary FTDP-17." Science 282(5395): 1914-7. Li, W. and V. M. Lee (2006). "Characterization of two VQIXXK motifs for tau fibrillization in vitro." Biochemistry 45(51): 15692-701. von Bergen, M., S. Barghorn, et al. (2001). "Mutations of tau protein in frontotemporal dementia promote aggregation of paired helical filaments by enhancing local beta-structure." J Biol Chem 276(51): 48165-74.
# For screening, 2 uL/well human K18 P301L (15 uM unlabeled and 0.24 uM Alexa 594-labeled tau final concentrations) in reagent buffer (100 mM sodium acetate pH 7) was dispensed into black solid 1536-well plates (Grenier) using a solenoid-based dispenser. Following transfer of 23 nL compound or DMSO vehicle by a pin tool, 2 uL/well heparin (20 uM final concentration) in reagent buffer was added and the plate centrifuged 15 s at 1000 RPM. Plates were incubated 6 hr at 37 C and then 1 uL/well ThT (30 uM final concentration) was added. After a 1 hr ambient incubation, the plates were read by an Envision (Perkin Elmer) to monitor Alexa 594 FP (555 nm excitation and 632 nm emission). Keywords: NIH Roadmap, MLPCN, MLI, MLSMR, NCGC, qHTS, tau, tauopathies, Alzheimer's disease, fibril, neurodegeneration, aggregation
row,SMILES,Potency
1,Cc1ccc(C(=O)Nc2nc(=O)n(C(=O)C3CC3)s2)cc1,inactive
2,CC1CCc2c(sc(NC(=O)Cc3ccccc3)c2C(=O)Nc2ccc(Cl)cc2)C1 (stereo not given),inactive
3,CCOC(=O)c1nn(-c2ccccc2)c(=O)c2c(N)scc12,inactive
4,Nc1scc2c(C(=O)N3CCOCC3)nn(-c3ccccc3)c(=O)c12,inactive
5,CN(c1ccccc1)S(=O)(=O)c1nnc(NC(=O)C2CCCCC2)s1,inactive
6,Cc1ccc(N(C)S(=O)(=O)c2nnc(NC(=O)C3CCCCC3)s2)cc1,inactive
7,Nc1scc2c(C(=O)O)nn(-c3ccccc3)c(=O)c12,inactive
8,O=C(Cc1ccccc1)Nc1sc2c(c1C(=O)Nc1cccc(Cl)c1)CCCC2,inactive
9,O=C(Cc1ccccc1)Nc1sc2c(c1C(=O)Nc1ccc(Br)cc1)CCCC2,inactive
10,NCCc1ccc(O)c(O)c1,inactive
11,COC(=O)CSc1nc2ccc(NC(=O)CSc3nnnn3Cc3ccccc3)cc2s1,inactive
12,Cc1ccc(C2=NNC(=Nc3ccc(F)cc3)SC2)cc1,inactive
13,O=C(O)CC1S/C(=N/N=C/c2ccc(-c3ccccc3[N+](=O)[O-])o2)NC1=O (stereo not given),inactive
14,COC(=O)c1c(NC(=O)C(C)(C)C)sc2c1C(C(=O)OC)CC2 (stereo not given),inactive
15,O=C(Cc1ccccc1)Nc1sc2c(c1C(=O)Nc1ccc(Cl)cc1)CCOC2,inactive
16,Cc1ccc(NCc2cc3cc4c(cc3n(CC(=O)Nc3ccc(C)cc3)c2=O)OCCO4)cc1,inactive
17,CCN(CC)C(=O)c1nn(-c2ccc(OC)cc2)c(=O)c2c(N)scc12,inactive
18,CCOC(=O)N1CCN(C(=O)CN2C(=O)/C(=C\c3cccc(OC)c3)SC2=S)CC1,inactive
19,O=C(Nc1nc2ccc(S(=O)(=O)N3CCCC3)cc2s1)c1ccc(F)cc1,inactive
20,Cc1ccc(S(=O)(=O)N(C)c2nc3ccccc3[nH]c2=S)cc1,inactive

row,SMILES,Potency
1,Cc1cc2c(NC(=O)Nc3ccccc3)cccc2nn1,inactive
2,Nc1cc(-c2ccncc2)c[nH]c1=O,inactive
3,Cc1ccc(N2C(=O)SC(Cc3ccccc3)C2=O)cc1 (stereo not given),inactive
4,CCOC(=O)c1nn(-c2ccc(OC)cc2)c(=O)c2c(NC(=O)Cc3ccccc3)scc12,inactive
5,COC(=O)c1ccccc1NC(=O)CSc1nc2sc3c(c2c(=O)[nH]1)CCCC3,inactive
6,CCOC(=O)c1ccc(S(=O)(=O)Nc2nc3cc(S(=O)(=O)NC4=NCCCCC4)ccc3s2)cc1,inactive
7,Cn1cc(Cl)c(C(=O)Nc2cccc(Cl)c2Cl)n1,inactive
8,CCOC(=O)c1nn(-c2ccccc2F)c(=O)c2c(N)scc12,inactive
9,Cn1ncc(Cl)c1C(=O)Nc1cccc(Cl)c1,inactive
10,O=C(Nc1nnc(S(=O)(=O)Nc2ccccc2)s1)C1CCCCC1,inactive
11,Cc1ccc(NC(=O)N2CCN(c3ccccn3)CC2)cc1,inactive
12,NC(=O)c1nn(-c2ccccc2)c(=O)c2c(N)scc12,inactive
13,CN(C)S(=O)(=O)c1cccc(N=C2NN=C(c3ccccc3)CS2)c1,inactive
14,CCOC(=O)c1nn(-c2cccc(C(F)(F)F)c2)c(=O)c2c(N)scc12,1580 nM [quencher] (active)
15,O=C(O)CC1S/C(=N/N=C/c2ccc(-c3ccc(Cl)cc3[N+](=O)[O-])o2)NC1=O (stereo not given),inactive
16,COc1ccc(NC(=O)c2c(NC(=O)Cc3ccccc3)sc3c2CCCC3)cc1,inactive
17,CN(c1ccccc1)S(=O)(=O)c1nnc(NC(=O)COc2ccccc2)s1,inactive
18,CC(C)(C)c1ccc(NC(=O)N2CCN(c3ccc([N+](=O)[O-])cn3)CC2)cc1,inactive
19,Nc1nn(-c2ccccc2)c(=O)c2c(N)scc12,inactive
20,COc1c(Cl)cccc1NC(=O)c1c(NC(=O)Cc2ccccc2)sc2c1CCCC2,inactive
